Results published in PubChem BioAssay.
Values joined by “and” are separate entries in the source; they are usually repeats but may differ in a detail not shown here. Identical values can stand only once. Active and inactive are the calls of the source.

tested on: XIP peptide (Xip251-270) binding; experiment: small-molecule binders of XIP peptide, primary screen, biochemical, small-molecule microarray, fluorescence 635/667 nm, 0.1 µg/mL protein (AID 1182); conditions: fluorescent protein binding, 635 nm, higher = more signal, called active from +8 up or from −8 down

Compound	composite z-score
CC(C)N1CC=CC23O[C@@H]4C=CCCOC(=O)C4[C@H]2C(=O)N(C(C)CO)[C@@H]3C1=O (stereo partly drawn)	1.78 (inactive) and 0.425 (inactive)
C=CCN(CCCCC)C(=O)C1N(c2c(Cl)cccc2CO)C(=O)C2C(C(=O)O)C3C=CC21O3 (stereo not drawn)	-0.421 (inactive) and -0.228 (inactive)
C=CCN(C(=O)C(c1cccs1)N(C(=O)/C=C\C(=O)O)c1c(Cl)cccc1CO)C(C)(C)C (stereo not drawn)	-0.0516 (inactive) and 0.0403 (inactive)
C=C[C@H](OC)[C@@H](O)c1ccc(O)c(F)c1	0.406 (inactive) and -0.397 (inactive)
C=CC[C@@H](O)c1ccc(O)c2ccccc12	2.01 (inactive) and 0.431 (inactive)
C=C[C@@H](C)[C@@H](O)c1ccc(OCCO)cc1	-0.704 (inactive) and -0.999 (inactive)
C=CCN(CCCCC)C(=O)C1N(CCCCCCO)C(=O)C2C(C(=O)O)C3C=CC21O3 (stereo not drawn)	0.0579 (inactive) and 0.042 (inactive)
C=CCN(CCCC)C(=O)C1N(C(C)(C)CO)C(=O)C2C(C(=O)O)C3C=CC21O3 (stereo not drawn)	-0.485 (inactive) and -0.807 (inactive)
O=C1C[C@]2(c3ccc([N+](=O)[O-])cc3)C(=O)N(Cc3ccccc3)c3cc(CO)ccc3[C@H]2N1C1CCCCC1	-0.182 (inactive) and 0.877 (inactive)
C=C[C@H](C)[C@@H](O)c1ccc(OCCO)cc1	-0.301 (inactive) and -0.375 (inactive)
C=CCN(C(=O)C(c1cccs1)N(C(=O)/C=C\C(=O)O)C(C)(C)CO)C(C)(C)C (stereo not drawn)	0.075 (inactive) and -0.479 (inactive)
C=C[C@@H](C)[C@@H](O)c1ccc(O)c2ccccc12	0.238 (inactive) and 0.467 (inactive)
C=CCN(Cc1ccccc1)C(=O)C1N(c2ccc(CCO)cc2)C(=O)C2C(C(=O)O)C3C=CC21O3 (stereo not drawn)	0.224 (inactive) and -0.96 (inactive)
C=CCN1C(=O)[C@]2(O[C@H](CCn3cc(CCO)nn3)[C@@H]([Si](C)(C)c3ccc(OC)cc3)[C@@H]2C)c2cc(N3C(=O)c4cccc5cccc3c45)ccc21	0.0184 (inactive) and 0.416 (inactive)

tested on: XIP peptide (Xip251-270); experiment: small-molecule binders of XIP peptide, primary screen, biochemical, small-molecule microarray, fluorescence 635/667 nm, 0.5 µg/mL protein (AID 1183); conditions: small-molecule microarray binding, fluorescence 635 nm; higher = more signal

Compound	composite z-score
C=CCN(CCCC)C(=O)C1N(CCOCCO)C(=O)C2C(C(=O)O)C3C=CC21O3 (stereo not drawn)	1.07 and -0.932
C=CCN(C(=O)C1N(C(C)(C)CO)C(=O)C2C(C(=O)O)C3C=CC21O3)C(C)(C)C (stereo not drawn)	-0.901 and -0.924
C=CCN(C(=O)C1N(CCOCCO)C(=O)C2C(C(=O)O)C3C=CC21O3)c1ccc(OC)cc1 (stereo not drawn)	0.138 and 0.24
O=C1NC(=O)C2C1C=CC(C(O)c1ccc([N+](=O)[O-])cc1)N2Nc1ccc(Cl)cc1Cl (stereo not drawn)	0.762 and 0.163
CCOC(=O)C[C@H]1[C@H](OC(=O)c2ccccc2-c2ccccc2)[C@@H](NC(=O)c2ccccc2)c2cc(OCCCO)ccc2N1C(=O)c1ccc2ccccc2n1	-0.0343 and 0.393
COC(=O)[C@@]1(Cc2ccc(F)cc2)[C@H]2c3cc(C(=O)N4CCCC4)n(Cc4c(CO)[nH]cc(C)c4=O)c3C[C@H]2CN1C(=O)c1ccccc1	-0.307 and 0.761
CC(CO)N1C(=O)[C@@H]2C3C(=O)OCCC=C[C@H]3OC23C=CCN(c2ccc4ccccc4c2)C(=O)[C@@H]13 (stereo partly drawn)	0.713 and 0.135
C=CCN(C(=O)C1N(C(C)(C)CO)C(=O)C2C(C(=O)O)C3C=CC21O3)c1ccc(OC)cc1 (stereo not drawn)	-0.383 and -1.8
C=CCN(C(=O)C(c1cccs1)N(C(=O)/C=C\C(=O)O)c1ccc(CCO)cc1)C(C)(C)C (stereo not drawn)	-0.998 and 0.187
C=C[C@@H](OC)[C@H](O)c1ccc(OC)c(O)c1	-0.531 and -1.37
C=CCN(CCCCC)C(=O)C(c1cccs1)N(C(=O)/C=C\C(=O)O)c1ccc(CCO)cc1 (stereo not drawn)	0.861 and -0.198
C=CCN(C(=O)C(c1cccs1)N(C(=O)/C=C\C(=O)O)c1c(Cl)cccc1CO)c1ccc(OC)cc1 (stereo not drawn)	-0.457 and -1.04
C=C[C@H](OC)[C@@H](O)c1ccc(OCCO)cc1	-1.15 and -0.537
C=CCN(C(=O)C1N(c2c(Cl)cccc2CO)C(=O)C2C(C(=O)O)C3C=CC21O3)c1ccc(OC)cc1 (stereo not drawn)	0.74 and 0.312
C#CCN1C(/C=C/c2ccccc2)C(=O)OC[C@H]1c1ccccc1 (stereo partly drawn)	-0.0814 and 0.83
C=C[C@H](C)[C@H](O)c1ccc(O)c2ccccc12	-0.236 and 0.788
C=CCN(C(=O)C1N(CCOCCO)C(=O)C2C(C(=O)O)C3C=CC21O3)C(C)(C)C (stereo not drawn)	0.102 and -0.294
C[N+](C)(C)CCCCCCNC(=O)[C@@H]1C[C@@H]2C(=O)N[C@@H](CCCC[N+](C)(C)C)C(=O)N2[C@@H]1c1ccc(O)cc1	0.907 and 0.898
C[N+](C)(C)CCCCCCNC(=O)[C@H]1C[C@H]2C(=O)N[C@@H](CCCC[N+](C)(C)C)C(=O)N2[C@H]1c1ccc(O)cc1	0.0535 and -0.189
C=CCN(CCCC)C(=O)C(c1cccs1)N(CCOCCO)C(=O)/C=C\C(=O)O (stereo not drawn)	-0.836 and -0.765

Compound	composite z-score
C=CCN(CCCC)C(=O)C1N(c2ccc(CCO)cc2)C(=O)C2C(C(=O)O)C3C=CC21O3 (stereo not drawn)	0.261 and -0.728
C[N+](C)(C)CCCCNC(=O)[C@@H]1C[C@@H]2C(=O)N[C@@H](CCCC[N+](C)(C)C)C(=O)N2[C@@H]1c1cccc(OCCO)c1	0.697 and 0.917
C=CCN(Cc1ccccc1)C(=O)C1N(C(C)(C)CO)C(=O)C2C(C(=O)O)C3C=CC21O3 (stereo not drawn)	0.234 and -0.526
C=CCN(Cc1ccccc1)C(=O)C1N(CCOCCO)C(=O)C2C(C(=O)O)C3C=CC21O3 (stereo not drawn)	-1.03 and -0.657
C=CCN(C(=O)C(c1cccs1)N(C(=O)/C=C\C(=O)O)c1ccc(CCO)cc1)c1ccc(OC)cc1 (stereo not drawn)	-0.0376 and -1.95
CC(C)N1CC=CC23O[C@@H]4C=CCCOC(=O)C4[C@H]2C(=O)N(C(C)CO)[C@@H]3C1=O (stereo partly drawn)	0.716 and -0.58
C=CCN(CCCCC)C(=O)C1N(c2c(Cl)cccc2CO)C(=O)C2C(C(=O)O)C3C=CC21O3 (stereo not drawn)	-0.416 and -1.42
C=CCN(C(=O)C(c1cccs1)N(C(=O)/C=C\C(=O)O)c1c(Cl)cccc1CO)C(C)(C)C (stereo not drawn)	0.689 and -1.16
C=C[C@H](OC)[C@@H](O)c1ccc(O)c(F)c1	0.563 and 0.0248
C=CC[C@@H](O)c1ccc(O)c2ccccc12	0.703 and 0.802
C=C[C@@H](C)[C@@H](O)c1ccc(OCCO)cc1	-0.664 and 0.0227
C=CCN(CCCCC)C(=O)C1N(CCCCCCO)C(=O)C2C(C(=O)O)C3C=CC21O3 (stereo not drawn)	0.69 and 0.714
C=CCN(CCCC)C(=O)C1N(C(C)(C)CO)C(=O)C2C(C(=O)O)C3C=CC21O3 (stereo not drawn)	0.214 and -0.185
O=C1C[C@]2(c3ccc([N+](=O)[O-])cc3)C(=O)N(Cc3ccccc3)c3cc(CO)ccc3[C@H]2N1C1CCCCC1	-0.242 and 0.519
C=C[C@H](C)[C@@H](O)c1ccc(OCCO)cc1	0.112 and 0.861
C=CCN(C(=O)C(c1cccs1)N(C(=O)/C=C\C(=O)O)C(C)(C)CO)C(C)(C)C (stereo not drawn)	-0.796 and 0.851
C=C[C@@H](C)[C@@H](O)c1ccc(O)c2ccccc12	-0.54 and -0.684
C=CCN(Cc1ccccc1)C(=O)C1N(c2ccc(CCO)cc2)C(=O)C2C(C(=O)O)C3C=CC21O3 (stereo not drawn)	-0.726 and 0.918
C=CCN1C(=O)[C@]2(O[C@H](CCn3cc(CCO)nn3)[C@@H]([Si](C)(C)c3ccc(OC)cc3)[C@@H]2C)c2cc(N3C(=O)c4cccc5cccc3c45)ccc21	0.577 and 0.719
